# Results: paper PMC7862700, “An all-to-all approach to the identification of sequence-specific readers for epigenetic DNA modifications on cytosine”
# Columns and labels:
# Test in all cases: DAPPL (digital affinity profiling via proximity ligation, sequencing); 10 mM Tris-HCl pH 7.5, 50 mM NaCl, 1 mM DTT, 4% glycerol, room temperature, 30 min; GST-TFs on glutathione beads, 16-mer random dsDNA library, 0.1% formaldehyde crosslink after washing; high values mean tight binding
# FLI1 = biological target: T1, FLI1 (Homo sapiens, UniProt Q01543 1-452); conditions: protein: recombinant; tags: N-terminal GST; dsDNA, one strand shown
# T1 sequence: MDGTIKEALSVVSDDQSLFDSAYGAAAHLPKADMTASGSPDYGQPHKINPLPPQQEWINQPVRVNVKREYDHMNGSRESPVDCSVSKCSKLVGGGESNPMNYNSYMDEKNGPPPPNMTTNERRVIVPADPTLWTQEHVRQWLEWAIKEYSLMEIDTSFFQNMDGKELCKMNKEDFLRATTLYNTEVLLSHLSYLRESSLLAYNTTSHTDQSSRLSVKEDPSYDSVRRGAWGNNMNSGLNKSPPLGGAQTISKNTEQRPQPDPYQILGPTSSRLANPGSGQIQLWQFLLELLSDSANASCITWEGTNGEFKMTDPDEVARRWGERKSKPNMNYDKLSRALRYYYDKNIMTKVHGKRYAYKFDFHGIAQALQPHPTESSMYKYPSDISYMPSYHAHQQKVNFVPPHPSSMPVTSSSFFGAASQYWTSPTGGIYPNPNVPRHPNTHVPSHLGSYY
# In short: (§1)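 Each value of binding signal is a hexamer's read frequency for a factor divided by the same hexamer's frequency in the tag-only sample. Barcoded, bead-captured GST fusions of human transcription factors made in yeast were pooled with that sample and incubated with 200 nmole of a random double-stranded 16-mer DNA library in Tris/NaCl/DTT/glycerol buffer at room temperature for 30 min. Washing, 0.1% formaldehyde crosslinking, proximity ligation, PCR and Illumina NextSeq500 sequencing followed.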
# ELK1 = biological target: T2, ELK1 (Homo sapiens, UniProt P19419 1-428); conditions: protein: recombinant; tags: N-terminal GST; dsDNA, one strand shown
# T2 sequence: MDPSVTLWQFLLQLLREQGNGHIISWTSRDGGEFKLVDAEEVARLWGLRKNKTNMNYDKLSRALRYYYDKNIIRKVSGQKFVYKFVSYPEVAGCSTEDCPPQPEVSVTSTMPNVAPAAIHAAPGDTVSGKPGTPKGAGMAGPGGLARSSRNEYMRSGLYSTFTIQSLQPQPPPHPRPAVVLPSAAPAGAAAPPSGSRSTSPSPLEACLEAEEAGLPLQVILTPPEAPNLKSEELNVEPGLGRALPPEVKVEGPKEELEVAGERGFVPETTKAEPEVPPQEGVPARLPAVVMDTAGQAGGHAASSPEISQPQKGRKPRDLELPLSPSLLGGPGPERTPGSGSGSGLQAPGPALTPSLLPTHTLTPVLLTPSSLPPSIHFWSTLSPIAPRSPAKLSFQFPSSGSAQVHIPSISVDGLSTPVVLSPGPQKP
# In short: as §1
# GABPA = biological target: T3, GABPA (Homo sapiens, UniProt Q06546 1-454); conditions: protein: recombinant; tags: N-terminal GST; dsDNA, one strand shown
# T3 sequence: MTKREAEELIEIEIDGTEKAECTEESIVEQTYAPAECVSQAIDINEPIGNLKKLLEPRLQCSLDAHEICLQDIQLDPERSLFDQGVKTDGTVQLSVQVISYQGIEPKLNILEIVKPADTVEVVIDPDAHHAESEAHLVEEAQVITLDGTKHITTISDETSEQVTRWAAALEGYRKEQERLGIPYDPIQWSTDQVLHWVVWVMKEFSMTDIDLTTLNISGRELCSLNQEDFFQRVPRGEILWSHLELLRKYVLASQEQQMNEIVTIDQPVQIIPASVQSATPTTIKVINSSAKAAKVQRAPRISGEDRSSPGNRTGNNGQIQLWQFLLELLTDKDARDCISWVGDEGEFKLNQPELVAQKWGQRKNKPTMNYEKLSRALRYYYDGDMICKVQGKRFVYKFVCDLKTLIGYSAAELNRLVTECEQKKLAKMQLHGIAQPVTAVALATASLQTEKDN
# In short: as §1
# ERG = biological target: T4, ERG (Homo sapiens, UniProt P11308 1-479); conditions: protein: recombinant; tags: N-terminal GST; dsDNA, one strand shown
# T4 sequence: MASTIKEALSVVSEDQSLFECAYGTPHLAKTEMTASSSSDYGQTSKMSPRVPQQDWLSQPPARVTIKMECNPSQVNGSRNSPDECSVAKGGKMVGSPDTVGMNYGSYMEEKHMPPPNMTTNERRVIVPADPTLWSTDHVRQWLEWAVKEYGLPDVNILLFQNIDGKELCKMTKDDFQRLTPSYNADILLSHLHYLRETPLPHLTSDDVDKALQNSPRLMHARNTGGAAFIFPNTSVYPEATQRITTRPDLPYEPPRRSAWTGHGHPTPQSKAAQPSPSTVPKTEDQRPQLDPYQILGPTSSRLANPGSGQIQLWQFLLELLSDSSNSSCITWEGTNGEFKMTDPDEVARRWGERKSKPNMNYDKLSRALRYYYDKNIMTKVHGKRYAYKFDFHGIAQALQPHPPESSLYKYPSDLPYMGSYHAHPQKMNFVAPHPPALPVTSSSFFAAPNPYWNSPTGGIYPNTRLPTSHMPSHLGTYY
# In short: as §1
# ELF1 = ELF1 (Homo sapiens, UniProt P32519 1-619); conditions: protein: recombinant; tags: N-terminal GST; dsDNA, one strand shown
# In short: as §1
# EHF = biological target: T5, EHF (Homo sapiens, UniProt Q9NZC4 1-300); conditions: protein: recombinant; tags: N-terminal GST; dsDNA, one strand shown
# T5 sequence: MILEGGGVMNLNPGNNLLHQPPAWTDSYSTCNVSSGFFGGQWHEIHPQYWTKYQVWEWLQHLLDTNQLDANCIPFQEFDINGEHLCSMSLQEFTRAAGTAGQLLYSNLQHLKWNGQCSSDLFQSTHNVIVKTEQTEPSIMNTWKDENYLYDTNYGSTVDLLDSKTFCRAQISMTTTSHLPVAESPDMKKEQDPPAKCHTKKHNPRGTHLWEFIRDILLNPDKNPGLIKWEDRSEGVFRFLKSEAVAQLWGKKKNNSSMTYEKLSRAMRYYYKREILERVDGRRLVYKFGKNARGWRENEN
# In short: as §1
# SPI1 = SPI1 (Homo sapiens, UniProt P17947 1-270); conditions: protein: recombinant; tags: N-terminal GST; dsDNA, one strand shown
# In short: as §1
# SPIB = SPIB (Homo sapiens, UniProt Q01892 1-262); conditions: protein: recombinant; tags: N-terminal GST; dsDNA, one strand shown
# In short: as §1
# ELK3 = biological target: T6, ELK3 (Homo sapiens, UniProt P41970 1-407); conditions: protein: recombinant; tags: N-terminal GST; dsDNA, one strand shown
# T6 sequence: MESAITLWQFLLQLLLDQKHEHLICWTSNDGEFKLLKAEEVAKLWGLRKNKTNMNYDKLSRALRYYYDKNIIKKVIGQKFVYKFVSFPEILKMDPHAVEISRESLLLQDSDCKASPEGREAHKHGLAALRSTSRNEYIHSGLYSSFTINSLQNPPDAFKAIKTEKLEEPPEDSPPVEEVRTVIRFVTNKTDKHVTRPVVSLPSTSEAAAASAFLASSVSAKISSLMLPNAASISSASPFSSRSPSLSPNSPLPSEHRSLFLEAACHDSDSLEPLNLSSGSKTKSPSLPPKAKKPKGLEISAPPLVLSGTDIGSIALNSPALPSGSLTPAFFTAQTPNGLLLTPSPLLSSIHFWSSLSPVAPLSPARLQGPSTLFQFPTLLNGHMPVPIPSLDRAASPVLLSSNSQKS
# In short: as §1
# FEV = biological target: T7, FEV (Homo sapiens, UniProt Q99581 1-238); conditions: protein: recombinant; tags: N-terminal GST; dsDNA, one strand shown
# T7 sequence: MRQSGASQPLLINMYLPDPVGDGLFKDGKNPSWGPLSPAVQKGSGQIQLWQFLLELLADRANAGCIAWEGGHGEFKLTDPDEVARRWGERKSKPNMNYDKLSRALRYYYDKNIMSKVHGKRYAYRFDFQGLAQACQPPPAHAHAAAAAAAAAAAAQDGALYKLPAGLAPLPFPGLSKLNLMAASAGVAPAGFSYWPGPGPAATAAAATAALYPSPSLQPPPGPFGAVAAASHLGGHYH
# In short: as §1
# ETV5 = ETV5 (Homo sapiens, UniProt P41161 1-510); conditions: protein: recombinant; tags: N-terminal GST; dsDNA, one strand shown
# In short: as §1
# HSF1 = HSF1 (Homo sapiens, UniProt Q00613 1-529); conditions: protein: recombinant; tags: N-terminal GST; chain copies: 3; dsDNA, one strand shown
# In short: as §1
# SPIC = biological target: T8, SPIC (Homo sapiens, UniProt Q8N5J4 1-248); conditions: protein: recombinant; tags: N-terminal GST; dsDNA, one strand shown
# T8 sequence: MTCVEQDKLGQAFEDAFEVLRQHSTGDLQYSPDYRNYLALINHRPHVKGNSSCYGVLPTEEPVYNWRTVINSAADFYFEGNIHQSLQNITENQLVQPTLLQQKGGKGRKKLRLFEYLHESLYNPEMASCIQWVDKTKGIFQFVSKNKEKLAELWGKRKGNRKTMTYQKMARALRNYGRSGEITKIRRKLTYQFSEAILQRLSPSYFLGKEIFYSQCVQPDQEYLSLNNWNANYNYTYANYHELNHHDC
# In short: as §1
# ELF4 = ELF4 (Homo sapiens, UniProt Q99607 1-663); conditions: protein: recombinant; tags: N-terminal GST; dsDNA, one strand shown
# In short: as §1
# ELK4 = biological target: T9, ELK4 (Homo sapiens, UniProt P28324-2 1-405); conditions: protein: recombinant; tags: N-terminal GST; dsDNA, one strand shown
# T9 sequence: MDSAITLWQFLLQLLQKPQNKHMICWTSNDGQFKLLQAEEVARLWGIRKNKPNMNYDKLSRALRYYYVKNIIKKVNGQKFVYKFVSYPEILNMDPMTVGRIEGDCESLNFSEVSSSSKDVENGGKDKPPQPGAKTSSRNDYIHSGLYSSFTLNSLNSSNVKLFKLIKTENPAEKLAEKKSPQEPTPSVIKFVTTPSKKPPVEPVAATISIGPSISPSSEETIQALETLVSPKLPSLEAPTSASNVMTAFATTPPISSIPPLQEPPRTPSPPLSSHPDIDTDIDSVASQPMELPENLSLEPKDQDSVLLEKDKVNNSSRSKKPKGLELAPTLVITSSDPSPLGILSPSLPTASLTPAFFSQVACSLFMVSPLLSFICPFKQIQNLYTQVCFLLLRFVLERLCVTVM
# In short: as §1
# ETV2 = biological target: T10, ETV2 (Homo sapiens, UniProt O00321 1-342); conditions: protein: recombinant; tags: N-terminal GST; dsDNA, one strand shown
# T10 sequence: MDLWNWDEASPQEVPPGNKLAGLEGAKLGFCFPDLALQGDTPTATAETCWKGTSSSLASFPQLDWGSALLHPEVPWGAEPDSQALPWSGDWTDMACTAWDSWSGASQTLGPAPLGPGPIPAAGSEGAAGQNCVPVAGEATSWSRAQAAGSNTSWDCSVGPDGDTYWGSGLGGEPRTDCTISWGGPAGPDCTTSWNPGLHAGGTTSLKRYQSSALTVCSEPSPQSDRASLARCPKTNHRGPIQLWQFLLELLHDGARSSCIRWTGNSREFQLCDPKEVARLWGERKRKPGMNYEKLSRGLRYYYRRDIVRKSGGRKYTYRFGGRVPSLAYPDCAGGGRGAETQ
# In short: as §1
# ELF3 = biological target: T11, ELF3 (Homo sapiens, UniProt P78545 1-371); conditions: protein: recombinant; tags: N-terminal GST; dsDNA, one strand shown
# T11 sequence: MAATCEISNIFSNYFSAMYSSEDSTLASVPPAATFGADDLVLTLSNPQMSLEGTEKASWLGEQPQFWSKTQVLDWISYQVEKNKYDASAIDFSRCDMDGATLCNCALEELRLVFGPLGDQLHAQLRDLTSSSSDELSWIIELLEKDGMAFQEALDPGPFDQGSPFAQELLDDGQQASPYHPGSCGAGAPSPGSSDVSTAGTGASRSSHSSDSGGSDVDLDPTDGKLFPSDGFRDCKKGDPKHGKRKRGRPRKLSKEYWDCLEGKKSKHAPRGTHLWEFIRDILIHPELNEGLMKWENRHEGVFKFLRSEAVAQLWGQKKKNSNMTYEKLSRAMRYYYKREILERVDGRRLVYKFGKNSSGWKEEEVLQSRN
# In short: as §1
# CRX = CRX (Homo sapiens, UniProt O43186 1-299); conditions: protein: recombinant; tags: N-terminal GST; dsDNA, one strand shown
# In short: as §1
# ETV1 = ETV1 (Homo sapiens, UniProt P50549 1-477); conditions: protein: recombinant; tags: N-terminal GST; dsDNA, one strand shown
# In short: as §1
# Sequence of ELF1 (P32519 whole entry): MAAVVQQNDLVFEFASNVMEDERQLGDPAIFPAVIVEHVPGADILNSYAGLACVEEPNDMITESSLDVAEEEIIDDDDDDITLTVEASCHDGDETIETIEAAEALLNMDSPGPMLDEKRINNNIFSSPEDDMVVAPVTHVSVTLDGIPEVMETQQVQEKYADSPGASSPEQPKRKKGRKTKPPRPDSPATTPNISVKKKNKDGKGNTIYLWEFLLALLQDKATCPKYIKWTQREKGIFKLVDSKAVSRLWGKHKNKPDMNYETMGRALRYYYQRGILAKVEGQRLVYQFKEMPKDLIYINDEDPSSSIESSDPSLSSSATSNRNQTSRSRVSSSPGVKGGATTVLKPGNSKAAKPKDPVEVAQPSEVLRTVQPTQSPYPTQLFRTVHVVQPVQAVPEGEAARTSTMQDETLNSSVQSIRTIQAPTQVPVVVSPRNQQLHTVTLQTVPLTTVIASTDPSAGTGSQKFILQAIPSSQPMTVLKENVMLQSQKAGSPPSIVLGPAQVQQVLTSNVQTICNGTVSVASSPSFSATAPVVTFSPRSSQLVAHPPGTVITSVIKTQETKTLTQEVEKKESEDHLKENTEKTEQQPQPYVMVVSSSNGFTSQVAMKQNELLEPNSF
# Sequence of SPIB (Q01892 whole entry): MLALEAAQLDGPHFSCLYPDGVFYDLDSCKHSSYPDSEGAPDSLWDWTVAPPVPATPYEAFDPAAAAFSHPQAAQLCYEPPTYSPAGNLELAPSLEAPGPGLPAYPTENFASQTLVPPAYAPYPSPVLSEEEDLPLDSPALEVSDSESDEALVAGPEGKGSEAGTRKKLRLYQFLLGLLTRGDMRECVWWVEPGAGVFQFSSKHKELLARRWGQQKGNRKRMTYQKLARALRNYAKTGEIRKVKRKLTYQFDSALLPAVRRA
# Sequence of HSF1 (Q00613 whole entry): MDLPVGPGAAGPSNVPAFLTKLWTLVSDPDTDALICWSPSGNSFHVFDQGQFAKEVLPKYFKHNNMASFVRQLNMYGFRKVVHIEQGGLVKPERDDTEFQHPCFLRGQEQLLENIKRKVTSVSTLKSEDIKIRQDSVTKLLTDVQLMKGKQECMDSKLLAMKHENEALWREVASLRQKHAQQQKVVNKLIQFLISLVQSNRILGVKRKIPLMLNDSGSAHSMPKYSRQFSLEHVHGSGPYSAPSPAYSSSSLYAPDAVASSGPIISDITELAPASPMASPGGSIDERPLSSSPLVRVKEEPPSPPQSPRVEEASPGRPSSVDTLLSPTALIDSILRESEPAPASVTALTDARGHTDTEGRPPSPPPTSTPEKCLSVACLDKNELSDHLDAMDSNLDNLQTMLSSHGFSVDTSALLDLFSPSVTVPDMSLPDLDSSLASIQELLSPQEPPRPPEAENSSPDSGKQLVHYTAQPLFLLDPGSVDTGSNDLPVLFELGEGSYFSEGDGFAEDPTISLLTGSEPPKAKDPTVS
# Sequence of ELF4 (Q99607 whole entry): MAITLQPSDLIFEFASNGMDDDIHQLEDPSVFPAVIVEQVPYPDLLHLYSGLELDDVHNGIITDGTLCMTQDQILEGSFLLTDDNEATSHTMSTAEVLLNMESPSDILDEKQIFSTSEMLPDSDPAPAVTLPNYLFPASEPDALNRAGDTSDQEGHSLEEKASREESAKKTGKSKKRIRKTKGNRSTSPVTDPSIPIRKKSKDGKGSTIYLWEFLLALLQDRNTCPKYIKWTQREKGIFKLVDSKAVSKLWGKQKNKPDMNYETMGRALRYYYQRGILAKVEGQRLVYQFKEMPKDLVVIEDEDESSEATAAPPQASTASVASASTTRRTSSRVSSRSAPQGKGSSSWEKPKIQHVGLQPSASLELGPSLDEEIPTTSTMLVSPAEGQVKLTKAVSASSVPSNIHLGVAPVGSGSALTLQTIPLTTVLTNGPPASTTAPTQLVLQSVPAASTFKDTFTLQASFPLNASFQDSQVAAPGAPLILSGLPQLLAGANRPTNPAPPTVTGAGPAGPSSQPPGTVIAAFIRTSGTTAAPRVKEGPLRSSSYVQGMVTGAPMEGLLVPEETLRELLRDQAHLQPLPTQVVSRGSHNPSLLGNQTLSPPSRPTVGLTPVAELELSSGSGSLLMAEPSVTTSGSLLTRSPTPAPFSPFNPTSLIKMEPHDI
# Sequence of ETV1 (P50549 whole entry): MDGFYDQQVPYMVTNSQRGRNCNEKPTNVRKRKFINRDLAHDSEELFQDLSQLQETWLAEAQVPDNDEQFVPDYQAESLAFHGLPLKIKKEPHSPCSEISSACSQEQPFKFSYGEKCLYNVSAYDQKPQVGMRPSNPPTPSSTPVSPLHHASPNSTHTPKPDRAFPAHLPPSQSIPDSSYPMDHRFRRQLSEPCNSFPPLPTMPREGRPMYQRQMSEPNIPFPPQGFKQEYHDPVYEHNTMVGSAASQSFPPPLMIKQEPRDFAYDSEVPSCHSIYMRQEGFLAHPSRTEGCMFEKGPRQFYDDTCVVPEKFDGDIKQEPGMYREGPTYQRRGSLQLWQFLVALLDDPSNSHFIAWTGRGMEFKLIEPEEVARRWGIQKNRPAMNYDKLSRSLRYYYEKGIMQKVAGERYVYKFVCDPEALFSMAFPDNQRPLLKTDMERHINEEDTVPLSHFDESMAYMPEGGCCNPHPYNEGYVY
# Sequence of ETV5 (P41161 whole entry): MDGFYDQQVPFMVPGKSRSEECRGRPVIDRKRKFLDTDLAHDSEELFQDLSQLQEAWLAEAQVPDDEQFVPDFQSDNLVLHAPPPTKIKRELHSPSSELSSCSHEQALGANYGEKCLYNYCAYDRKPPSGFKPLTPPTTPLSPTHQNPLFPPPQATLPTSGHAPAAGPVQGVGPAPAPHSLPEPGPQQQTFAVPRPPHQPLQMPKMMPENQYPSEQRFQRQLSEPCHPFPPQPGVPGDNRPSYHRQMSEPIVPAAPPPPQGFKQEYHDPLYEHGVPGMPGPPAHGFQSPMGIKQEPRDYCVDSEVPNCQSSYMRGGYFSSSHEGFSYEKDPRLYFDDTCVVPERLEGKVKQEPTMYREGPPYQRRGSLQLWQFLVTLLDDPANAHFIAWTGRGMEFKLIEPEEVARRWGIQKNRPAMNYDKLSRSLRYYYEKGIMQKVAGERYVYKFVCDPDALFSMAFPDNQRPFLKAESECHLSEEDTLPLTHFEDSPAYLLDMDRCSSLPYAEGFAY
# Sequence of CRX (O43186 whole entry): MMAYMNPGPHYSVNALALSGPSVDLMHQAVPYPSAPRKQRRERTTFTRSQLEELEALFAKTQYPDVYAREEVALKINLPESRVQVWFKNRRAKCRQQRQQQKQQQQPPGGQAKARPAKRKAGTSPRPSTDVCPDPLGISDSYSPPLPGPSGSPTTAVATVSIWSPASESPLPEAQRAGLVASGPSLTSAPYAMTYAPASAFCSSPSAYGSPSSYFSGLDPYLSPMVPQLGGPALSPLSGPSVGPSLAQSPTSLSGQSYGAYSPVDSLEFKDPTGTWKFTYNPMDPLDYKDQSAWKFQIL
sequence,measurement,setting,value
ACCCTT,binding signal,FLI1,"1.3 fold enrichment (6-mer frequency, TF over GST control)"
same,binding signal,ELK1,"1.23 fold enrichment (6-mer frequency, TF over GST control)"
same,binding signal,GABPA,"1.23 fold enrichment (6-mer frequency, TF over GST control)"
same,binding signal,ERG,"1.19 fold enrichment (6-mer frequency, TF over GST control)"
same,binding signal,ELF1,"1.16 fold enrichment (6-mer frequency, TF over GST control)"
same,binding signal,EHF,"1.18 fold enrichment (6-mer frequency, TF over GST control)"
same,binding signal,SPI1,"1.21 fold enrichment (6-mer frequency, TF over GST control)"
same,binding signal,SPIB,"1.19 fold enrichment (6-mer frequency, TF over GST control)"
same,binding signal,ELK3,"1.2 fold enrichment (6-mer frequency, TF over GST control)"
same,binding signal,FEV,"1.21 fold enrichment (6-mer frequency, TF over GST control)"
same,binding signal,ETV5,"1.25 fold enrichment (6-mer frequency, TF over GST control)"
same,binding signal,HSF1,"1.09 fold enrichment (6-mer frequency, TF over GST control)"
same,binding signal,SPIC,"1.02 fold enrichment (6-mer frequency, TF over GST control)"
same,binding signal,ELF4,"1.26 fold enrichment (6-mer frequency, TF over GST control)"
same,binding signal,ELK4,"1.08 fold enrichment (6-mer frequency, TF over GST control)"
same,binding signal,ETV2,"1.33 fold enrichment (6-mer frequency, TF over GST control)"
same,binding signal,ELF3,"1.23 fold enrichment (6-mer frequency, TF over GST control)"
same,binding signal,CRX,"1.15 fold enrichment (6-mer frequency, TF over GST control)"
same,binding signal,ETV1,"1.18 fold enrichment (6-mer frequency, TF over GST control)"
